About 1,600 (0.44%) of roughly 360,000 compounds were called active. Shown is part of a subset that was picked to be rich in actives. A number with no mark means an inactive call.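 Rule for the calls: active = every replicate showing at least 50% inhibition; inconclusive = mean inhibition at least 50% but not in every replicate; inactive = the rest.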
Each compound was assayed against DNA repair protein RAD52 homolog (Homo sapiens) (UniProt P43351) (assay: RAD52 DNA annealing inhibitors, primary screen, biochemical, FRET, single point, set 2 (AID 651710)). Conditions: recombinant RAD52 DNA annealing, FRET fluorescence; at 18.7 µM; stronger effect = higher value.
DNA repair protein RAD52 homolog (Homo sapiens), sequence (P43351 whole entry, looked up): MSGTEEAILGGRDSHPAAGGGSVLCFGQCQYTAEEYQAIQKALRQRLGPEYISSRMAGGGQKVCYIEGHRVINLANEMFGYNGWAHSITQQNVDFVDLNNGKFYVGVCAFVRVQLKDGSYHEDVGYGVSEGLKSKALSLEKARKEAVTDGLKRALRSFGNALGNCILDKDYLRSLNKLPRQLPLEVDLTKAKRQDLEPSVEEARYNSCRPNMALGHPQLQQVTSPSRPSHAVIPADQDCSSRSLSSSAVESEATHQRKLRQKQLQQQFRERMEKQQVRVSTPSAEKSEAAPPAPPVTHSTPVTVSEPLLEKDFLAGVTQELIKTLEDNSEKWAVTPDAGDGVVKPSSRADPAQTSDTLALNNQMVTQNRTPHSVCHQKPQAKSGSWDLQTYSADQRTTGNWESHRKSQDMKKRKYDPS

SMILES	inhibition
COc1ccc2c(c1O)-c1cccc3c1[C@@H](C2)N(C)CC3	60.5% (active)
CCC(C)NC1(c2ccccc2)CCCCC1 (stereo not given)	-8.77%
COc1ccc2c(c1)[C@@]13CCCCC1[C@@H](C2)NCC3 (stereo not given in full)	-7.04%
OC[C@@H]1[C@H]2c3ccccc3NC[C@H]2N1Cc1cccnc1	0.281%
O=C(NC[C@@H]1CC[C@H]2NC[C@H]2O1)C1CCCC1	-11.1%
Clc1ccc([C@@H]2CC3CCC2N3)cn1 (stereo not given in full)	-8.46%
C[N+]1(C)CCOC(O)(c2ccc(-c3ccc(C4(O)C[N+](C)(C)CCO4)cc3)cc2)C1 (stereo not given)	70.8% (active)
COc1c(O)ccc2c1-c1c3c(cc4c1C(C2)N(C)CC4)OCO3 (stereo not given)	6.1%
COc1ccc(C#Cc2ccc([C@H]3[C@H](CO)N4CCCCN(C(=O)Cc5ccccc5)C[C@@H]34)cc2)cc1	-26.3%
O=C(O)[C@H]1[C@H](CO)[C@H]2Cn3c(cccc3=O)[C@@H]1N2C(=O)c1ccccc1	2.96%
COc1cccc(-c2ccc([C@H]3[C@H]4CN(C(=O)Cc5ccncc5)CCCCN4[C@H]3CO)cc2)c1	-63.8%
O=C(Cc1cccnc1)N1CCCCN2[C@@H](CO)[C@H](c3ccc(C#CC4CCCC4)cc3)[C@@H]2C1	11.6%
C[C@@H]1CN([C@H](C)CO)C(=O)CCCn2cc(nn2)CO[C@@H]1CN(C)C(=O)Oc1cccc2ccccc12	-6.69%
N#Cc1cccc(-c2ccc([C@H]3[C@@H](CO)N4CCCCN(C(=O)Cc5cccnc5)C[C@@H]34)cc2)c1	-17%
COC(=O)[C@H]1[C@H](CO)[C@H]2Cn3c(ccc(C4=CCCC4)c3=O)[C@@H]1N2C(=O)CC1CC1	-4.86%
COC1=C[C@@H]2[C@@H]3Cc4ccc(OC)c(O)c4[C@]2(CCN3C)CC1=O	-9.71%
O=C(O)[C@H]1[C@H](CO)[C@H]2Cn3c(ccc(-c4ccccc4F)c3=O)[C@@H]1N2C(=O)c1cccnc1	6.1%
O=C(Cc1ccncc1)N1CCCCN2[C@@H](CO)[C@H](c3ccc(-c4ccncc4)cc3)[C@@H]2C1	-1.75%
O=C(Cc1ccncc1)N1CCCCN2[C@H](CO)[C@@H](c3ccc(C#CC4(O)CCCC4)cc3)[C@H]2C1	1.26%
O=c1[nH]c2ccccc2n1C1CCN(C(c2ccccc2)c2nnnn2Cc2ccccc2)CC1 (stereo not given)	-11.7%
CCCCCCCCCCCCn1ccc(=N)cc1	50% (active)
CCOc1cccc(=NC2CCCCC2)c2c(C)[nH]c(C)c12	79.1% (active)
CC1=CC(=Cc2sc3ccccc3[n+]2C)C=C(C)O1	60.3% (active)
O=C(Cc1ccccc1)N1CCCCN2[C@H](C1)[C@H](c1ccc(C#CC3(O)CCCC3)cc1)[C@@H]2CO	-14.9%
O=C(Cc1ccncc1)N1CCCCN2[C@@H](CO)[C@H](c3ccc(C#CC4(O)CCCC4)cc3)[C@@H]2C1	-1.57%

Source: PubChem BioAssay AID651710 (Broad Institute, 2012)
